Experimental data from PubChem BioAssay (Tox21).
Results filed as inconclusive are left out. Activity calls are given as the source filed them. The call rests on the fitted dose curve.

Legend:
[1] = molecular target: Acetylcholinesterase (Homo sapiens) (UniProt P22303); assay: Acetylcholinesterase (AChE) small molecule antagonists: colormetric cell-based qHTS assay (AID 1347395); further: nearly all actives have a fitted effect of over 30% in size
In short: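 Cells (SH-SY5Y, 2,000 per well) are seeded and left overnight at 37 C. Compound is added for 30 min, then DTNB and acetylthiocholine for a further 90 min at 37 C before absorbance-based thiocholine detection.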

[2] = molecular target: Acetylcholinesterase (Homo sapiens) (UniProt P22303); assay: Acetylcholinesterase (AChE) small molecule antagonists: enzyme-based qHTS assay (AID 1347397); settings: Potency: AChE enzyme activity inhibition; outcome: AChE enzyme activity inhibition; further: nearly all actives have a fitted effect of over 55% in size
In short: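 Tox21 library chemicals are tested in qHTS format against recombinant human AChE. The enzyme, dispensed at 50 mU/mL, sits with compound for 30 min at room temperature. A DTNB–acetylthiocholine cocktail follows, and colour is read after 10 min.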

[3] = molecular target: Acetylcholinesterase (Homo sapiens) (UniProt P22303); assay: Acetylcholinesterase (AChE) small molecule antagonists: fluorescence cell-based qHTS assay (AID 1347398); settings: Potency: AChE activity; outcome: AChE activity; further: nearly all actives have a fitted effect of over 50% in size
In short: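 Cellular AChE inhibition: SH-SY5Y cells treated with test chemical for 30 min at 37 C, then acetylthiocholine hydrolysis followed over 40 min at room temperature via thiocholine-reactive Thiolite Green fluorescence (490/520 nm).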

[4] = molecular target: Acetylcholinesterase (Homo sapiens) (UniProt P22303); assay: Acetylcholinesterase (AChE) small molecule antagonists: enzyme-based qHTS assay with human liver microsomes (AID 1347399); settings: Potency: qHTS inhibition; outcome: qHTS inhibition; further: nearly all actives have a fitted effect of over 60% in size
In short: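 Recombinant human AChE (50 mU/mL in the enzyme mix) and human liver microsomes (0.25 mg/mL final) were preincubated with compound and NADPH (0.25 mg/mL final) for 30 min at 37 C. Acetylthiocholine/DTNB was then added; thiocholine was read colorimetrically after 10 min at room temperature.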
On the % scale 0 is the no-effect control and ±100 the full control effect.

Chain of Acetylcholinesterase (Homo sapiens) (P22303 whole entry, looked up): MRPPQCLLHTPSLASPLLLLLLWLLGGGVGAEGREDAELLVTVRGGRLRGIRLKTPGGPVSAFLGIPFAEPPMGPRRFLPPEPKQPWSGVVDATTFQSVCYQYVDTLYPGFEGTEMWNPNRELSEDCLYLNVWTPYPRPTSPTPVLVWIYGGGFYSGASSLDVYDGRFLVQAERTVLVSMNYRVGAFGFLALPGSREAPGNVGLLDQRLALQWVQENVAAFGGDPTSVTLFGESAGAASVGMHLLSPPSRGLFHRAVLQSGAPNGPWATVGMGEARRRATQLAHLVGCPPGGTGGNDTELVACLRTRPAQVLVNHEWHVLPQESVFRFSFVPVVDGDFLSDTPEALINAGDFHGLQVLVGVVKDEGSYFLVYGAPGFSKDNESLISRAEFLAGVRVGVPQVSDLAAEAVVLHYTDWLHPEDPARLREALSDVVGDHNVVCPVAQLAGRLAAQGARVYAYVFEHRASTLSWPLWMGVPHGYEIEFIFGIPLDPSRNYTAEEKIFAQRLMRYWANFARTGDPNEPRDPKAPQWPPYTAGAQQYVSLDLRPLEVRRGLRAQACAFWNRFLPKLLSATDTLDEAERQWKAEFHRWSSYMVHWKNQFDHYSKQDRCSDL

Cc1ccccc1C=O
inactive: Potency [1] | Potency [2] | Potency [3] | Potency [4]

c1ccc(-c2ccccn2)nc1
inactive: Potency [1] | Potency [2] | Potency [3] | Potency [4]

O=C(O)CCCCCCCCCCC(=O)O
inactive: Potency [1] | Potency [2] | Potency [3] | Potency [4]

CCOC(=O)C(C)Oc1ccc(Oc2cnc3cc(Cl)ccc3n2)cc1 (stereo not given)
inactive: Potency [1] | Potency [2] | Potency [3] | Potency [4]

COc1ccc2[nH]cc(CCNC(C)=O)c2c1
inactive: Potency [1] | Potency [2] | Potency [3] | Potency [4]

Nc1ccc(S(=O)(=O)Nc2ccnn2-c2ccccc2)cc1
inactive: activity, negative = inhibition [1] -0.528% [at 23.6 µM] | activity change, negative = inhibition [2] -0.415% [at 23.6 µM] | activity change, negative = inhibition [3] 5.71% [at 23.8 µM] | activity change, negative = inhibition [4] -0.674% [at 23.6 µM]

O=C(c1ccc(O)cc1)c1ccc(Cl)cc1
inactive: Potency [1] | Potency [2] | Potency [3] | Potency [4]

CCCCCC(N)=O
inactive: Potency [1] | Potency [2] | Potency [3] | Potency [4]

Cc1c(C)c2c(c(C)c1O)CCC(C)(COc1ccc(CC3SC(=O)NC3=O)cc1)O2 (stereo not given)
inactive: Potency [1] | Potency [2] | Potency [3] | Potency [4]

CC(C)(C)NC[C@H](O)COc1cccc2c1CCCC2=O
inactive: Potency [1] | Potency [2] | Potency [3] | Potency [4]

C[C@@H](O)C(=O)O
inactive: Potency [1] | Potency [2] | Potency [3] | Potency [4]

CC(C)(O)CCC(C)(C)O
inactive: Potency [1] | Potency [2] | Potency [3] | Potency [4]

C=C(C)CC(C)(C)C
inactive: Potency [1] | Potency [2] | Potency [3] | Potency [4]

c1ccc2cc3c(ccc4ccccc43)cc2c1
inactive: Potency [1] | Potency [2] | Potency [3] | Potency [4]

O=C(O)c1ccc(O)cc1O
inactive: Potency [1] | Potency [2] | Potency [3] | Potency [4]

CN(Cc1cnc2nc(N)nc(N)c2n1)c1ccc(C(=O)N[C@@H](CCC(=O)O)C(=O)O)cc1
inactive: Potency [1] | Potency [2] | Potency [3] | Potency [4]

Cc1coc2ccccc2c1=O
inactive: Potency [1] | Potency [2] | Potency [3] | Potency [4]

Nc1cc(S(=O)(=O)O)ccc1O
inactive: Potency [1] | Potency [2] | Potency [3] | Potency [4]

CCCCCCCCCCCCOCC1CO1 (stereo not given)
inactive: Potency [1] | Potency [2] | Potency [3] | Potency [4]

C=Cc1ccc(C(C)(C)C)cc1
inactive: Potency [1] | Potency [2] | Potency [3] | Potency [4]

COCCOCCOCCOCCOCCO
inactive: Potency [1] | Potency [2] | Potency [3] | Potency [4]

Clc1ccc2c(c1)C(N1CCNCC1)=Nc1ccccc1O2
inactive: Potency [1] | Potency [2] | Potency [3] | Potency [4]

COC(=O)OC
inactive: Potency [1] | Potency [2] | Potency [3] | Potency [4]

CC(C)(C#N)Nc1nc(Cl)nc(NC2CC2)n1
inactive: Potency [1] | Potency [2] | Potency [3] | Potency [4]

CCOC(=O)c1ccc(N)cc1
inactive: Potency [1] | Potency [2] | Potency [3] | Potency [4]

Cc1c(C(=O)c2c[nH]n(C)c2=O)ccc(S(C)(=O)=O)c1C1=NOCC1
inactive: Potency [1] | Potency [2] | Potency [3] | Potency [4]

CCCCNS(=O)(=O)c1ccc(C)cc1
inactive: Potency [1] | Potency [2] | Potency [3] | Potency [4]

Cc1ccc(N=Nc2c(O)c(C(=O)O)cc3ccccc23)c(S(=O)(=O)O)c1
inactive: Potency [1] | Potency [2] | Potency [3] | Potency [4]

CC(CCc1ccccc1)NCC(O)c1ccc(O)c(C(N)=O)c1 (stereo not given)
inactive: Potency [1] | Potency [2] | Potency [3] | Potency [4]

C[Si](C)(C)O[Si](O)(O)O
inactive: Potency [1] | Potency [2] | Potency [3] | Potency [4]
